Bioassay records (PubChem)
POLK inh – inhibitors of human DNA polymerase kappa | 400,000 tested, 0.53% active | Q9UBT6 | purified Pol kappa, fluorescent DNA synthesis assay, 10 min | Potency, µM (top dose mostly 107 µM), for inactives: top-dose activity, negative = inhibition, most hits filed as inhibitors | AID 588579; also: % is scaled to controls: 0 for no effect and ±100 for the full control effect
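10 nM Pol kappa preincubated 15 min at room temperature with compounds, then reaction started with substrate at 50 nM final. Fluorescence read kinetically at 0 and 10 min; buffer-only wells served as negative control.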
Pol beta inh – inhibitors of human DNA polymerase beta | P06746 | AID 485314 | Pol beta primer extension/strand displacement, fluorescence kinetic | Potency, µM (series often up to 114 µM), for inactives: at the highest dose activity change, negative = inhibition, actives largely listed as inhibitors | 340,000 tested, 1.3% active; also: % is scaled to controls: 0 for no effect and ±100 for the full control effect
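Enzyme-only controls used 10 nM Pol beta; buffer lacking enzyme served as negative control. Compound preincubated 15 min, then 50 nM substrate added; 0 and 10 min reads at room temperature.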
WRN helicase inh – WRN helicase (human) inhibition; Q14191; WRN helicase unwinding, fluorescent forked duplex, kinetic; Potency, µM (doses to about 114 µM), for inactives: at the highest dose activity change, negative = inhibition, usual class: inhibitors; 360,000 tested, 0.46% active; also: % is scaled to controls: 0 for no effect and ±100 for the full control effect; nearly all actives have a fitted effect of over 55% in size
Target sequence (Q14191 whole entry, looked up): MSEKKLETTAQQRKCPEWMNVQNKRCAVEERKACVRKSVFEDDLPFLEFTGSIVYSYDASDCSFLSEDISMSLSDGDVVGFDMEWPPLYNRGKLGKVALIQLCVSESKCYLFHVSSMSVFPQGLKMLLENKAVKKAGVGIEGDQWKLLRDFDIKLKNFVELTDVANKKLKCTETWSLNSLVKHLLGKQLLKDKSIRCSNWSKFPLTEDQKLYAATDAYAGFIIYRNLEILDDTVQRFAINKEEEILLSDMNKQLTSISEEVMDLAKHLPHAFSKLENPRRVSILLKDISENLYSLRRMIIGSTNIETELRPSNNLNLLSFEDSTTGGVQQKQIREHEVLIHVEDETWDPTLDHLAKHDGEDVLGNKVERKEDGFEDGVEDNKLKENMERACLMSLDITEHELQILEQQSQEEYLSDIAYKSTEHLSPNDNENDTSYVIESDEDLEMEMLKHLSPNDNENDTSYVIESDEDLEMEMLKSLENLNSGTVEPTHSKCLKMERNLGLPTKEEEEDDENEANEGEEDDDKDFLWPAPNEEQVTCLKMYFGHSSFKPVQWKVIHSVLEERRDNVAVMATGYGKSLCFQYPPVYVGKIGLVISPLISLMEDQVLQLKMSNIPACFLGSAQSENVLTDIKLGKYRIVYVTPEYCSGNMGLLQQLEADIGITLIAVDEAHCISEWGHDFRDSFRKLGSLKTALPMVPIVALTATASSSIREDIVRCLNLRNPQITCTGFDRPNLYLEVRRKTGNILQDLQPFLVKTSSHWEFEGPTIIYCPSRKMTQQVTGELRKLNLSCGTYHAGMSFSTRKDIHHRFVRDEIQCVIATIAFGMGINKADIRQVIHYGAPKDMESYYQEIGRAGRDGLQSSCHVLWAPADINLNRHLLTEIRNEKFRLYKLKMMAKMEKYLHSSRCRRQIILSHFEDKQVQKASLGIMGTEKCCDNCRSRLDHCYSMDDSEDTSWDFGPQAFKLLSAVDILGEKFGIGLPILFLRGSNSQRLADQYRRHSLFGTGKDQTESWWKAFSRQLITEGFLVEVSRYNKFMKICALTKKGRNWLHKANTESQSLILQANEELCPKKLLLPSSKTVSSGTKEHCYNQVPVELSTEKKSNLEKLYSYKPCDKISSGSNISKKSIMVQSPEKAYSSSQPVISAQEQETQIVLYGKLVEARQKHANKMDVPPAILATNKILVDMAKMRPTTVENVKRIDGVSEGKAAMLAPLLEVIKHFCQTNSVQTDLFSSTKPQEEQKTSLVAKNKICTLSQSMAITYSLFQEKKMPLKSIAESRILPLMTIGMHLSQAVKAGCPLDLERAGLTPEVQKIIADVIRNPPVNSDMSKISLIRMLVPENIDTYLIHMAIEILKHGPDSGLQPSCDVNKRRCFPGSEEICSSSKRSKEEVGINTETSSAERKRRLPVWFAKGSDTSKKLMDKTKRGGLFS
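Kinetic fluorescence helicase assay: unwinding of a quenched forked DNA duplex (100 nM final) with 2 mM ATP final raises red fluorescence (525/598 nm). Compounds sat 15 min at room temperature with 20 nM WRN beforehand.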
POLH inh – inhibitors of human DNA polymerase eta; Potency, µM (highest dose often 114 µM), for inactives: top-dose activity change, negative = inhibition, actives largely listed as inhibitors; 390,000 tested, 1.2% active; Q9Y253; recombinant Pol eta, fluorescent DNA replication assay; also: % is scaled to controls: 0 for no effect and ±100 for the full control effect
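Fluorescent replication assay: 50 nM final substrate added after a 15 min room-temperature compound preincubation with 10 nM enzyme. Signal taken at 0 min and again at 10 min.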
FEN1 inh – human FEN1 inhibition. P39748. Recombinant FEN1 flap cleavage, fluorescence, 15 min. Potency, µM (titrated, usually from 114 µM), for inactives: at the highest dose activity change, negative = inhibition, actives largely listed as inhibitors. 390,000 tested, 0.35% active; also: % is scaled to controls: 0 for no effect and ±100 for the full control effect; nearly all actives have a fitted effect of over 65% in size
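Concentration–response screening of FEN1 (10 nM): 15 min compound preincubation at room temperature, reaction started with 50 nM substrate and read at 0 and 15 min. Corrected, normalized data were fitted by a four-parameter Hill equation.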
Pol iota inh – blocks human DNA polymerase iota activity; Q9UNA4; Pol iota fluorescent replication assay, 10 min; Potency, µM (top dose mostly 115 µM), inactives show at the top dose activity, negative = inhibition, most hits filed as inhibitors; 390,000 tested, 1% active; AID 588590
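Pol iota at 10 nM preincubated 15 min with compounds at room temperature; reaction started with fluorescent substrate, 50 nM final. Fluorescence read kinetically at 0 and 10 min; buffer-only wells as negative control.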
Starred values were filed as active, the others as inactive; ? = inconclusive; . = no result shown; ! = not confirmed by another sample; [ ] = another dose, or the depositor's remark. The list is not random: actives were taken first. Their share in the collection is about 2.4%. Calls follow the shape of the dose curve; as a rule, active = well fitted curve in the direction sought with a large enough effect; inconclusive = small, poorly fitted or top-dose-only effect, or another doubt; inactive = no such curve, though single readings can be large; an effect the other way counts as inactive or inconclusive. Potency is read from the fitted curve at half-maximal effect.

SMILES	POLK inh	Pol beta inh	WRN helicase inh	POLH inh	FEN1 inh	Pol iota inh
COc1ccc(-c2[nH]c(-c3ccc(C)cc3)nc2SCC(=O)NCc2ccco2)cc1OC	6%	79µM*	-3%	-5%	19%	-11%
Cc1cc(/C=C2\C(=N)N3N=C(S(C)(=O)=O)SC3=NC2=O)c(C)n1Cc1ccccc1	-8%	?	?	35µM*	-18%	?
Cc1ccc(F)cc1NC(=O)COC(=O)c1ccc(S(C)(=O)=O)c([N+](=O)[O-])c1	-2%	.	.	.	14%	4%
CCN(CC)CCCNC(=O)C1CCN(S(C)(=O)=O)CC1	-1%[60.1 µM]	-1%	.	-25%	-3%	22%
COc1ccc(CCNC(=O)c2ccc3nc(-c4ccco4)c(-c4ccco4)nc3c2)cc1OC	45µM*	35µM*	35µM*	79µM*	?	13µM*
CS(=O)(=O)Oc1ccc2c(c1)O/C(=C\c1cccnc1)C2=O	-7%	26%	-1%	-14%	-23%	-9%
CCOc1ccc2nc3cc(N=Nc4ccc(N)nc4N)ccc3c(N)c2c1	?	.	?	45µM*	7.1µM*	?
COc1ccc(NC(=O)CSc2nc(O)cc(=O)n2-c2ccccc2)cc1	-22%	?	3%[11.6 µM]	-9%	-10%	79µM*
Cc1cc(O)c(C(C)C)cc1N=Cc1ccc([N+](=O)[O-])cc1	-4%	.	?	-20%	4%	10µM*
COc1ccc(-c2ccc3c(=O)cc(-c4ccsc4)oc3c2)cn1	-17%	.	50µM*	?	50µM*	22µM*
O=C(Cc1cccs1)Nc1ccccc1F	-4%	12%	1%	-2%	8%	108%
CCn1c(SCC(=O)Nc2ccc(-c3nc4ccc(C)cc4s3)cc2)nnc1-c1ccccc1	.	7.9µM*	.	.	.	.
Cc1cc(-c2ccco2)c(C#N)c2nc3ccccc3n12	?	8.9µM*	-35%	10µM*	?	?
CC(C)C(=O)Nc1cccc(-c2nc3ccccc3o2)c1	-1%	?	9%	-14%	-4%	2%
O=C(NCC(c1cccnc1)N1CCN(Cc2ccccc2)CC1)C(=O)Nc1ccc(Cl)cc1 (centres undefined)	-2%	-9%	.	-7%	-3%	-9%
COC(=O)CCC(=O)OC1(C)C(=O)C2=CN(CCc3ccccn3)C(c3ccc(OC)cc3)=CC2=C(Br)C1=O (centres undefined)	-16%	.	-8%	32µM*	-14%	?
CCC(C)/C(C)=N/Nc1ccc(S(N)(=O)=O)cc1[N+](=O)[O-] (centres undefined)	0%	5%	4%	89µM*	-9%	116%
Cc1cccc(N2CCN(C(=O)c3cc4ccc5cccnc5c4[nH]3)CC2C)c1 (centres undefined)	-11%	-18%	.	-11%	-3%	15%
COc1ccc(N(CC(=O)N/N=C/c2ccco2)S(=O)(=O)c2ccccc2)cc1	-22%	8.9µM*	-30%	89µM*	-13%	?
COc1ccc(N=c2ssnc2Cl)cc1	7%	2%	?	-8%	-5%	?
CCc1sc(C(=O)NCCc2ccc(S(N)(=O)=O)cc2)cc1C	-14%	83%	-9%	-7%	3%	?
Cc1[nH][nH]c(=O)c1C(c1c(C)[nH][nH]c1=O)c1cn(Cc2ccc(F)cc2)c2ccccc12	-7%	0%	-5%[11.6 µM]	-11%	?	2.2µM*
O=c1[nH]c2cc(C(F)(F)F)c(N3CCOCC3)cc2n(CP(=O)(O)O)c1=O	0%[19.4 µM]	.	.	.	.	.
O=C(O)CCc1ccc(-c2ccc(Cl)cc2)o1	?	-2%	-18%	0%	-1%	?
COCCCNc1nc2c(S(=O)(=O)c3ccc(C)c(C)c3)nnn2c2ccc(Cl)cc12	8%	8%	.	-24%	-1%	3%
SMILES	POLK inh	Pol beta inh	WRN helicase inh	POLH inh	FEN1 inh	Pol iota inh
CC1=NN(c2ccccc2)C(=O)/C1=C/c1cccs1	-3%	2%	?	-13%	?	1.3µM*
O=C1CCCC2=C1C1O[C@](c3ccsc3)(Cc3c1ccc1ccccc31)O2	.	4µM*	.	.	.	.
CCC(C)NC(=O)c1cc2cc3ccc(OC)cc3nc2s1 (centres undefined)	?	50µM*	-11%	?	-22%	-15%
Cc1ccccc1OCC(=O)OCC(=O)NCc1ccco1	-10%	.	7%	-1%	-3%	22%
COc1ccc(/C=C/C(=O)NCCSCc2ccco2)cc1OC	-40%	-14%	-23%[57.1 µM]	-29%	16%	71µM*
O=c1[nH]c2c(-c3nc(-c4ccc(Cl)cc4)cs3)c(O)cn2c2ccccc12	-24%	.	.	.	-2%	-26%
CNc1ccc(Br)cc(C(=O)/C=C/c2cccc(OC)c2OC)c1=O	-10%	20µM*	11%	2%	9%	.
NC(=S)N=Nc1ccc(NN=C(N)N)cc1	?	-4%	?	-14%	50µM*	?
O=C(CN1C(=O)CCSc2ccccc21)Nc1ccc(C(F)(F)F)cc1	-15%	9%	.	-11%	16%	-2%
CC(C)c1ccc(NC(=O)C2C3C=CC(CC3)C2C(=O)O)cc1 (centres undefined)	-16%	.	-32%	-3%	1%	185%
CC(C)CN(C[C@@H](O)[C@H](Cc1ccccc1)NC(=O)O[C@H]1CO[C@H]2OCC[C@H]21)S(=O)(=O)c1ccc(N)cc1	-2%[19.4 µM]	.	.	.	.	.
O=C(/C=C/c1ccc2c(c1)OCO2)Nc1nc(-c2ccc(F)cc2F)cs1	.	22µM*	.	.	.	.
O=C(CSc1nc2cc(Cl)ccc2s1)NC(=O)NCc1ccco1	?	45µM*	?	35µM*	-10%	19%
Nc1cccc2c(=O)[nH]ccc12	-12%[12 µM]	.	.	.	.	.
O=C(CSc1nccn1Cc1ccccc1)NCc1ccco1	0%[60.1 µM]	28µM*	.	-13%	-1%	?
COc1ccc(NC(=O)COc2ccc(/C=C/c3cc[n+](C)cc3)cc2OC)cc1	-17%	?	-1%	-10%	-21%	?
